Her2 expr inh: inhibitors of Her2 protein expression, primary screen, SKBR-3 cells, AlphaScreen, 66K library; Receptor tyrosine-protein kinase erbB-2 (Homo sapiens), P04626; SKBR-3 HER2 protein level, 18-24 h; active compounds read low; HER2 level % of control, % at 10 µM; 0.69% of 65,000 active;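 active = HER2 level under 5% of the carrier-only control; inconclusive = no clear call, values can overlap the other calls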;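 note: 100% = DMSO carrier and 0% = 500 nM PU-H71 HSP90 inhibitor; lower value means stronger loss of Her2 protein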
Cav32 inh: Cav3.2 calcium influx blockers – cell-based, Fluo-4 calcium fluorescence, FDSS, MLSMR library, primary screen; 4% of 100,000 active; Cav3.2-expressing cells; active compounds read low; B-score at 10 µM; Voltage-dependent T-type calcium channel subunit alpha-1H (Homo sapiens), O95180;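 active = single-dose well whose peak fluorescence ratio is a statistical outlier from its plate by either plate-standardised score or position-corrected B-score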
PLAP act: PLAP enzyme activators, biochemical, luminescence, HTS. purified PLAP enzyme, luminescent substrate read-out; active compounds read high. 1.2% of 96,000 active. Alkaline phosphatase, placental type (Homo sapiens), P05187. AID 696, 2007. activation fold at 20 µM; in the data active = activation fold above about 2
M1 antagonist: antagonists of rat M1 muscarinic receptor | Muscarinic acetylcholine receptor M1 (Rattus norvegicus), P08482 | CHO-M1 cells, Fluo-4 calcium, ACh EC80 antagonist mode; active compounds read low | B-score at 10 µM | 3.4% of 64,000 active | AID 628, 2007;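 active = calcium fluorescence response, raw or row-and-column corrected B-score, differing from the plate sample mean either way at a set confidence level, mostly lower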
Target sequence (P08482 whole entry, looked up): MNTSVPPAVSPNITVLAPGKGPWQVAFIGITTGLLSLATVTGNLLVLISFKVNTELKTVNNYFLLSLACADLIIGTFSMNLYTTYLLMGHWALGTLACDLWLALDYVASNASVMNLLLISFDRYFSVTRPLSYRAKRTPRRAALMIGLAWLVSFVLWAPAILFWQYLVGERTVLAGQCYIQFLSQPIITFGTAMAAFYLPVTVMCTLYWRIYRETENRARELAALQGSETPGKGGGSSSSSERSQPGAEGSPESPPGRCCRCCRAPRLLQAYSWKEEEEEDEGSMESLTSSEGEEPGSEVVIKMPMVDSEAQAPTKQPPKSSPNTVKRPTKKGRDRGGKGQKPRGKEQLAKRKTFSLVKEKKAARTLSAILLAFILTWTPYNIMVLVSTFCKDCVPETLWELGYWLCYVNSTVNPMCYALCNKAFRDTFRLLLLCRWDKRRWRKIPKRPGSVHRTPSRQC
M1 ag: M1 muscarinic receptor agonists, primary screen, CHO-M1 cells, Fluo-4 calcium, agonist mode; Muscarinic acetylcholine receptor M1; Fluo-4 calcium fluorescence; active compounds read high; B-score at 10 µM; 3% of 64,000 active;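 active = fluorescence rise, raw or as B-score row- and column-corrected plate score, outside the 99.7% band of its plate's samples, either direction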
M1 agonist conf: rat M1 muscarinic receptor agonists, confirmation, CHO-M1 cells, Fluo-4 calcium, duplicate retest; fluorescence change (max-min) at 10 µM; Fluo-4 calcium fluorescence, agonist mode; actives lie on both sides; shares compounds with M1 ag; 19% of 1,700 active;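 active = fluorescence change differs from the solvent-only DMSO control mean at a set confidence level in both duplicate runs; inconclusive = differs from solvent-only control mean in just one of two runs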;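 note: an EC20 dose of acetylcholine follows compound addition during the same imaging run; raw fluorescence intensity difference in instrument units with no normalization to controls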
M4 agonist ctr: agonist activity at rat M4 receptor, confirmation, counter-screen for M1 allosteric modulator project, cell-based, agonist mode; shares compounds with M1 ag; CHO M4/Gqi5 cells, Fluo-4 calcium fluorescence; actives lie on both sides; fluorescence change (max-min) at 10 µM; 9% of 1,700 active;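 active = fluorescence change differing from the plate's solvent-only control wells at 99.7% confidence in both duplicates, whether higher or lower; inconclusive = differs from solvent controls in only one of two duplicates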
An asterisk follows results filed as active; ? = inconclusive; . = no result given. A selection: hits, their analogues and other compounds. The true share with any hit is near 7.9%.

SMILES	Her2 expr inh	Cav32 inh	PLAP act	M1 antagonist	M1 ag	M1 agonist conf	M4 agonist ctr
CC1CCCCC1NS(=O)(=O)c1ccc(S(=O)(=O)NCc2ccncc2)cc1 (centres undefined)	104	0.54	1.1	-0.49	3.5*	-11	-9.6
O=C(c1ccc(Br)o1)N1CCN(C/C=C/c2ccccc2)CC1	89	-0.034	1.1	-0.22	-0.27	.	.
c1ccc(-c2nnc(SCc3cn4ccsc4n3)o2)cc1	75	0.81	1	-0.42	39*	-13	-40
CCn1c(SCC(=O)N2CCOCC2)nc2oc3c(Cl)cc(Cl)cc3c(=O)c2c1=O	-1.7*	0.78	1.2	-0.78	4.4*	5.6	5
COc1cccc(CNn2c(-c3cccc(C)c3)nc3ccccc3c2=O)c1O	113	-0.49	1.1	-1.2	8.6*	?	-43
O=C(Nc1ccccc1C(=O)NCCc1ccccc1)c1ccco1	.	0.45	0.9	.	.	.	.
Cc1c(NC(=O)N(C)C)c(=O)n(-c2ccccc2)n1C	.	0.76	.	.	.	.	.
CCOc1cc(CN2CCN(c3cccc(C(F)(F)F)c3)CC2)ccc1O	93	-0.45	1.2	0.2	0.3	.	.
CC(C)n1nc(C(=O)OCC(=O)N(C)C2CCS(=O)(=O)C2)c2ccccc2c1=O (centres undefined)	89	0.44	0.9	1	10*	-11	-39
NC(=O)C1CCN(C(=O)CN2CCN(c3cccc(C(F)(F)F)c3)CC2)CC1	121	0.34	1.1	-0.12	-0.32	.	.
CCn1c(=O)cc(OCC(=O)NCCCN2CC(C)CC(C)C2)c2ccccc21 (centres undefined)	105	0.3	1.6	-0.73	2.2*	?	?
CCN=c1sc(C(=O)NCCc2ccccc2)cc(=O)n1CC	82	-0.12	0.9	-2.9*	12*	-7.2	-15
CCCOc1ccc2ccccc2c1/C=N/n1c(C)nnc1-n1nc(C)cc1C	102	-3.3*	1.6	-0.5	3.4*	?	-38
O=C(CCc1nc2ccccc2c(=O)[nH]1)N1CCN(C/C=C/c2ccccc2)CC1	103	2.2	1.5	-0.84	9.4*	31	-25
COc1c(O)cc2oc(-c3ccc(O)cc3)cc(=O)c2c1O	.	-0.87	.	.	.	.	.
COc1ccc(NC(=O)C2CCCN(S(=O)(=O)c3cccc4cccnc34)C2)c(OC)c1 (centres undefined)	93	0.55	1.5	-0.22	3.1*	-32*	?
Cc1ccc(NC(=O)c2ccccc2)cc1	.	0.041	0.9	.	.	.	.
Cc1nc2nc(-c3ccco3)[nH]n2c(=O)c1Cc1ccccc1	89	0.8	1	1.1	3.6*	-10	-27
O=C(Cc1ccc2cccnc2c1)c1ccc(O)cc1O	116	-0.32	1	-0.29	-1.8	.	.
CCCNS(=O)(=O)c1ccc(CCC(=O)N2CCCCC2)cc1	91	-0.2	1.1	1.1	4.8*	?	-49
CCCc1cc(=O)[nH]c(SCC(=O)c2cc(C)n(C)c2C)n1	.	0.76	1	.	.	.	.
COc1ccc(S(=O)(=O)Nc2cc(C)c(O)cc2C(C)C)cc1	80	-1.3	0.9	0.35	4.7*	-11	-48
Cc1cccc(OCc2nc(-c3ccccn3)n[nH]2)c1	.	0.48	1.9	.	.	.	.
COc1cc(C2CC(=O)Nc3ccccc3S2)cc(OC)c1OC (centres undefined)	96	.	1	-1.5	5.9*	-7.2	?
CCCn1c(=O)n(C)c(=O)c2c3oc(=O)c(NC(=O)c4ccc(F)cc4)cc3[nH]c21	46	.	.	0.34	0.81	.	.
SMILES	Her2 expr inh	Cav32 inh	PLAP act	M1 antagonist	M1 ag	M1 agonist conf	M4 agonist ctr
CC(=O)NC(CCS(C)(=O)=O)C(=O)Nc1ccc(Cl)c(Cl)c1 (centres undefined)	91	-0.67	1.1	-1.6	2.9*	-8.3	-47
Cc1ccccc1N1OC2C(=O)N(c3ccc(F)cc3)C(=O)C2C1c1ccccn1 (centres undefined)	101	0.24	1	-0.12	13*	-6.3	-15
O=C(NCC(=O)N(c1ccccc1)C(C(=O)NCC1CCCO1)c1ccccc1)c1ccco1 (centres undefined)	86	-0.077	1.7	-0.32	8.3*	?	-54
Cc1ccc(-c2nn[nH]n2)o1	99	-0.48	1.2	0.095	4.3*	-15	?
CCOC(=O)C1CCCN(c2nc3ccccc3nc2C(C#N)C(=O)OCCOC)C1 (centres undefined)	95	.	1.2	-0.83	6.8*	-7	-28
NC(=S)c1cc2ccc(O)cc2oc1=O	.	.	0.8	.	.	.	.
CN(C)c1nc(OCC(=O)NC(C)(C)C)nc(N(C)C)n1	129	0.58	1	0.88	0.15	.	.
CCOC(=O)c1cc2sccc2n1CC(=O)c1ccc2c(c1)OCCO2	105	-1.2	1.3	-0.15	-0.72	.	.
C=CCN=C1SCC(=O)N1S(=O)(=O)c1ccc(C)cc1	97	0.91	1	-0.2	3.5*	-15	-45
N=C1/C(=C\c2ccc(OCc3ccccc3)cc2)C(=O)N=C2SC(N3CCCC3)=NN12	.	-0.078	.	.	.	.	.
O=c1c([N+](=O)[O-])cc(C(F)(F)F)cn1Cc1c(Cl)cccc1Cl	.	.	0.8	.	.	.	.
Cc1ccc(CS(=O)(=O)CCC(=O)N2CCOCC2)cc1	78	0.066	0.9	-0.36	-0.18	.	.
Cn1cc(S(=O)(=O)Cc2ccc(F)cc2)c2ccccc21	94	.	.	0.19	-0.29	.	.
O=C(CSc1nc(-c2ccco2)cc(C(F)(F)F)n1)Nc1ccc(C(=O)N2CCCCC2)cc1	68	-1.4	1.6	-1.1	6.7*	?	?
COc1ccc(NC(=O)CSc2ncc(-c3ccc(F)cc3)n2Cc2ccco2)cc1	.	0.082	.	.	.	.	.
Cc1nc(N2CCOCC2)c2cc(-c3ccccc3)sc2n1	70	-0.8	1.4	-0.86	1.4	.	.
